# Data taken from PubChem BioAssay (EPA / NIEHS).
# Where “and” joins values, the source holds several entries; their conditions need not be identical. Equal values may be shown once. Calls of active or inactive are those of the source. Rule for the calls: active = hit-call score of the fitted dose curve at least 0.9, where 1 is the maximum; inactive = score below 0.9.
# Read-out: growth arrest and DNA damage 45 (GADD45G), GADD45G (gene 10912)
# Assay: LTEA_HepaRG_GADD45G: Life Technologies and Expression Analysis (LTEA) Assay for growth arrest and DNA damage 45 (GADD45G) using HepaRG (AID 2283499)
# Settings: mRNA level, 48 h; actives raise or lower the signal
# Procedure: LTEA_HepaRG is a cell based, multiplexed-readout assay that uses HepaRG, a human liver cell line, with measurements taken at 48 hours after chemical dosing on a 96-well plate.LTEA_HepaRG_GADD45G is one of 102 assay component(s) measured in the LTEA HepaRG cell culture assay. It is a marker of Cell proliferation, survival, death.Data from the assay component LTEA_HepaRG_GADD45G was analyzed into 1 endpoint. This assay endpoint, LTEA_HepaRG_GADD45G, was analyzed with bidirectional fitting relative to DMSO as the negative control and baseline of activity. Using a type of inducible reporter, measures of mRNA induction for gain or loss-of-signal activity can be used to understand regulation of transcription factor activity. To generalize the intended target to other relatable targets, this assay endpoint is annotated to the mutagenicity response intended target family, where the subfamily is Cell proliferation, survival, death.
# A total of 1060 chemcials from the ToxCast library were tested in eight-point concentration-response experiments. Cell culture and cytotoxicity assays were conducted at Thermo Fisher Scientific's Custom Services facility (Madison, WI). A single lot of human HepaRG cells (Thermo Fisher Scientific, Frederick, MD) was used for the cell culture experiments. 96-well format collagen type I coated plates of human HepaRG cells were prepared using established methods. Briefly, cryopreserved HepaRG cells were thawed, plated at a density of approximately 100,000 cells/well in HepaRG Thaw, Plate, and General Purpose media (HPRG770, Thermo Fisher Scientific), and incubated for 48 hours. 0.5% DMSO was selected as vehicle control to balance the requisite need of DMSO in HepaRG cultures to maintain differentiation (for example, baseline metabolism, proportions of hepatocytes vs. cholangiocytes), while enabling further hepatic receptor pathway activation (for example, PXR and CAR) in response to chemical exposure. 48 hours after plating, the culture medium was replaced with HepaRG Serum-Free Incudtion Media. Cells were exposed to each test chemical in duplicate and maintained in CO2 incubators for another 48 hours. Chemical plates were thawed to room temperature and 200x concentrations of treatment groups were prepared. 8-point conentration-reponse curves were made with the highest exposure at 100 uM, followed by half-log dilutions, all in 0.5% DMSO. Each test plate contained variouse controls, induction positive controls (1mM phenobarbital), cytotoxicity positive controls ([…] aflatoxin B1), vehicle controls (0.5% DMSO), and total lysis controls (0.5% DMSO). Cell morphology images were taken using an Essen IncuCyte FLR automated microscope, with six 96-well plates imaged in about 24 minutes. Images were captured and exported and JPEG files. Spent culture media was transfered to black-well plates for the LDH assay, and remaining media was sorted at -80 C for later use. Cells were treated with RLT buffer and frozen until shipped for gene expression analysis. Total RNA was isolated from the cell suspension in 75 uL of Buffer RLT (Qiagen, Germantown, MD 20874) by Quintiles/Expression Analysis (Durham, NC) using a custom isolation procedure. Total RNA from each plate well was transferred to a preamplification plate. Fluidigm's 96.96 Dynamic ArrayTM (Fluidigm, Amsterdam, the Netherlands) technology was used for gene expression analyses by quantitative reverse transcription polymerase chain reaction (qRT-PCR, performed by Quintiles/Expression Analysis, Durham, NC)89. Standard TaqManTM Assays (Applied Biosystems/ThermoFisher Scientific, Foster City, CA) were used to assess the expression of 93 genes selected based on their selectivity and sensitivity to important hepatic receptors known to be modulated by environmental chemicals; importance in human hepatocyte functionality; and hepatotoxicity. […]
Compound,outcome,AC50
COC(=O)C=C(C)OP(=O)(OC)OC,inactive,
CC(C)C1(C)N=C(c2nc3ccccc3cc2C(=O)O)NC1=O (stereo not given),inactive,
C=CCC1=C(C)C(OC(=O)C2C(C=C(C)C)C2(C)C)CC1=O (stereo not given),inactive,
CC(C)Oc1cc(-n2nc(C(C)(C)C)oc2=O)c(Cl)cc1Cl,,77.8 µM (active)
CCc1nn(C)c(C(=O)NCc2ccc(C(C)(C)C)cc2)c1Cl,,0.6 µM (active)
CCON=C(CC)C1=C(O)CC(c2c(C)cc(C)cc2C)CC1=O (stereo not given),inactive,
COC(=O)N(OC)c1ccccc1COc1ccn(-c2ccc(Cl)cc2)n1,,79.5 µM (active)
Cc1ccc(-c2c(Cl)nc(C#N)n2S(=O)(=O)N(C)C)cc1,,11.7 µM (active)
Cc1cc(Cl)ccc1OCC(=O)O,inactive,
N#CC(CCc1ccc(Cl)cc1)(Cn1cncn1)c1ccccc1 (stereo not given),,40 µM (active)
CCCCOC(=O)c1ccccc1C(=O)OCCCC,inactive,
O=C(Nc1ccccc1)Nc1ccnc(Cl)c1,inactive,
C#CCOS(=O)OC1CCCCC1Oc1ccc(C(C)(C)C)cc1 (stereo not given),,12.7 µM (active)
COc1cnc(OC)n2nc(NS(=O)(=O)c3c(OCC(F)F)cccc3C(F)(F)F)nc12,inactive,
COP(N)(=O)SC (stereo not given),inactive,
CCOC(=O)C(Cl)Cc1cc(-n2nc(C)n(C(F)F)c2=O)c(F)cc1Cl (stereo not given),inactive,
CCCCNC(=O)OCC#CI,inactive,
COC(=O)C(C)Oc1ccc(Oc2ccc(Cl)cc2Cl)cc1 (stereo not given),inactive,
CCNc1nc(Cl)nc(NC(C)C)n1,inactive,
N#Cc1nn(-c2c(Cl)cc(C(F)(F)F)cc2Cl)c(N)c1S(=O)C(F)(F)F (stereo not given),,31.5 µM (active)

Compound,outcome,AC50
CNC(=S)S,inactive,
CCOC(=O)CC(SP(=S)(OC)OC)C(=O)OCC (stereo not given),inactive,
Oc1ccccc1-c1ccccc1,inactive,
CC(Oc1ccc(Cl)cc1Cl)C(=O)O (stereo not given),inactive,
Fc1ccc(Oc2ccnc3cc(Cl)cc(Cl)c23)cc1,inactive,
CCOP(=S)(OCC)SCn1c(=O)oc2cc(Cl)ccc21,inactive,
CS/C(C)=N/OC(=O)N(C)SN(C)C(=O)O/N=C(\C)SC,inactive,
CON(C)C(=O)Nc1ccc(Cl)c(Cl)c1,inactive,
CNC(=O)ON=CC(C)(C)SC,inactive,
CC1=C(C(=O)Nc2ccccc2)SCCO1,,61.8 µM (active)
Cc1c(F)c(F)c(COC(=O)C2C(/C=C(\Cl)C(F)(F)F)C2(C)C)c(F)c1F (stereo not given),inactive,
OC(c1ccc(Cl)cc1)(c1cncnc1)c1ccccc1Cl (stereo not given),,68.7 µM (active)
O=C(O)COc1nc(Cl)c(Cl)cc1Cl,inactive,
COC(=O)c1ccccc1C(=O)OC,inactive,
CCCC1COC(Cn2cncn2)(c2ccc(Cl)cc2Cl)O1 (stereo not given),,35.6 µM (active)
CC(C)(C)c1ccc(CSc2cnn(C(C)(C)C)c(=O)c2Cl)cc1,,2.07 µM (active)
N#Cc1cc(Br)c(O)c(Br)c1,,71.4 µM (active)
CCOc1cc(Oc2ccc(C(F)(F)F)cc2Cl)ccc1[N+](=O)[O-],inactive,
CO/C=C(/C(=O)OC)c1ccccc1Oc1cc(Oc2ccccc2C#N)ncn1,,78 µM (active) and 80.2 µM (active) and 73.5 µM (active)
COP(=S)(OC)Oc1nc(Cl)c(Cl)cc1Cl,inactive,
